Test results from the supplement of paper PMC9694430.

What was measured:
Test in all cases: thermal shift delta Tm vs DMSO control; higher = stronger stabilization (binding)
Details in all cases: 12.5 µM; protein concentration 2 µM
[1] = tested on: LOC_OS01G01410-cb001
Procedure, shortened: (§1)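 The melting temperature shift given here is a triplicate mean, measured against protein that received only DMSO. Melting temperatures came from Boltzmann fits of differential scanning fluorimetry data on E. coli-expressed, purified rice kinase domain constructs. Each 19.5 μl well contained 2 μM kinase, 100 mM potassium phosphate pH 7.5, 150 mM NaCl, 10% glycerol, 5 × SYPRO Orange and compound in DMSO. Plates were scanned from 25°C to 95°C at 0.05°C/s.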

[2] = tested on: LOC_OS01G02750-cb003
Procedure, shortened: as §1

[3] = tested on: LOC_OS01G10900-cb004
Procedure, shortened: as §1

[4] = tested on: LOC_OS01G13800-cb001
Procedure, shortened: as §1

[5] = tested on: LOC_OS01G14860-cb001
Procedure, shortened: as §1

[6] = tested on: LOC_OS01G21960-cb002
Procedure, shortened: as §1

[7] = tested on: LOC_OS01G39600-cb002
Procedure, shortened: as §1

[8] = tested on: LOC_OS01G48390-cb002
Procedure, shortened: as §1

[9] = tested on: LOC_OS01G51400-cb002
Procedure, shortened: as §1

[10] = tested on: T1, LOC_OS01G52050-cb004
T1 sequence (whole entry): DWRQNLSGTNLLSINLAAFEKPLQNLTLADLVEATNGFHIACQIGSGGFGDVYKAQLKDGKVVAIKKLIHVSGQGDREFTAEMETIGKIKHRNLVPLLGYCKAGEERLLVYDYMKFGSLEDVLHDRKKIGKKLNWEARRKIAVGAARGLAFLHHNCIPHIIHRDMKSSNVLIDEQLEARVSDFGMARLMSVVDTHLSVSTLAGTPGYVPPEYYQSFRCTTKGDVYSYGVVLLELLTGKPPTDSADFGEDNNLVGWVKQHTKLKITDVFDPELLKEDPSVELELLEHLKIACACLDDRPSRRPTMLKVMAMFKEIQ
Procedure, shortened: as §1

Row | SMILES | thermal shift delta Tm [1] [°C] | thermal shift delta Tm [2] [°C] | thermal shift delta Tm [3] [°C] | thermal shift delta Tm [4] [°C] | thermal shift delta Tm [5] [°C] | thermal shift delta Tm [6] [°C] | thermal shift delta Tm [7] [°C] | thermal shift delta Tm [8] [°C] | thermal shift delta Tm [9] [°C] | thermal shift delta Tm [10] [°C]
1 | COc1cc(N2CCC(N)CC2)ccc1Nc1ncc(Cl)c(-c2c[nH]c3ccccc23)n1 | 0.82 | 0.87 | 2.95 | -0.64 | 1.41 | 3.79 | -2.78 | 0.17 | 1.21 | 5.27
2 | CN1CCN(c2ccc3nc(-c4c(N)c5c(F)cccc5[nH]c4=O)[nH]c3c2)CC1 [Dovitinib (TKI-258) Dilactic Acid] | 5.85 | 2.07 | 4.46 | -0.49 | 1.65 | 3.5 | 4.66 | 3.4 | 0.79 | 6.33
3 | Cc1cc(C(=O)NOCCO)c(Nc2ccc(I)cc2F)n(C)c1=O | 0.56 | 0.29 | 0.4 | 0.2 | 0.16 | 0.85 | -0.46 | 0.25 | -0.04 | -0.21
4 | CCN1C(=O)CNc2ncc(-c3ccc(-c4nc[nH]n4)nc3C)nc21 | 0.49 | -0.88 | 1.31 | 0.86 | 1.11 | 0.62 | -1.87 | 0.34 | -0.29 | -1.26
5 | CN(C)C[C@@H]1CCn2cc(c3ccccc32)C2=C(C(=O)NC2=O)c2cn(c3ccccc23)CCO1 | 1.3 | 0.71 | 0.95 | 1.16 | 2.41 | 2.83 | 2.85 | 0.62 | -0.02 | -0.62
6 | O=C1NC(=O)[C@@H](c2cn3c4c(cccc24)CCC3)[C@@H]1c1c[nH]c2ccccc12 [Tivantinib (ARQ 197)] | 0.55 | 0.06 | 0.15 | 0.17 | 0.16 | 0.75 | 0.54 | 0.43 | 0.27 | 0.75
7 | CC(C)(C)NC(=O)c1cncn1C1CCN(c2ccc(-c3nnc(C(F)(F)F)o3)cn2)CC1 | 0.22 | 0.89 | 0.11 | -0.25 | 0.2 | 0.13 | -0.63 | 0.3 | 0.06 | 0.97
8 | Oc1c2ccccc2c2c3c(cccc13)N=N2 | 3.59 | 5.55 | 3.61 | 0.39 | 2.06 | 2.7 | 1.16 | 5.42 | 0.42 | 7.57
9 | CC(C)n1ncnc1-c1cn2c(n1)-c1ccc(O[C@@H](C)C(N)=O)cc1OCC2 | 0.47 | 1.25 | 0.08 | 0.67 | 0.28 | 0.8 | 0.74 | 0.6 | 0.1 | 0.31
10 | CO[C@@H](C(=O)N1Cc2[nH]nc(NC(=O)c3ccc(N4CCN(C)CC4)cc3)c2C1)c1ccccc1 | 3 | 1.69 | 6.13 | -0.31 | 0.54 | 0.38 | 1.14 | 3.55 | 0.01 | 0.36
11 | C[C@H](Nc1ncnc2[nH]cnc12)c1cc2ccc(F)cc2nc1-c1ccccn1 | 0.51 | 2.1 | 0.26 | 0.16 | 0.16 | 0.92 | -0.54 | 0.94 | 0.64 | 0.37
12 | Nc1cccc(S(=O)(=O)N2CCCN(S(=O)(=O)c3ccc4c(c3)OCCO4)CC2)c1 | 0.49 | 1.98 | 0.15 | 0.22 | 0.23 | 0.8 | -0.77 | 3.24 | 0.46 | 0.19
13 | Cc1cc(Nc2cc(Cl)nc(Oc3ccc([N+](=O)[O-])cc3)n2)n[nH]1 [Autophinib] | 2.53 | 3.49 | 2.92 | -0.1 | 7.77 | 1.42 | 1.82 | 4.13 | 0.51 | 5.57
14 | CN1CCN(c2ccc(OC(F)(F)F)c(Nc3ncc4c(n3)-c3c(c(C(N)=O)nn3CCO)CC4)c2)CC1 | 0.81 | 1.85 | 0.67 | -0.54 | 0.5 | 0.64 | 0.04 | -0.15 | 0.17 | 1.03
15 | CCn1c2ccccc2c2cc(Nc3ccnc(NCCCN4CCOCC4)n3)ccc21 | -0.05 | -0.06 | 0.59 | -0.29 | 0.53 | 0.58 | -0.04 | 0.62 | 0.13 | 0.07
16 | COc1ccc(-c2ccc3c(N4CCOC[C@@H]4C)nc(N4CCOC[C@@H]4C)nc3n2)cc1CO | 0.54 | 0.23 | 0.08 | 0.21 | 0 | -0.12 | -0.26 | 0.01 | -0.16 | 0.06
17 | Cc1ccc(NC(=O)c2ccc(CN3CC[C@H](N(C)C)C3)c(C(F)(F)F)c2)cc1Nc1nccc(-c2cncnc2)n1 [Bafetinib (INNO-406)] | 0.65 | 0.59 | 0.73 | 0.04 | 0.5 | 0.66 | -0.18 | 1.17 | 0.46 | 0.61
18 | C#Cc1cccc(Nc2ncnc3cc(OC)c(OCCCCCCC(=O)NO)cc23)c1 | 0.66 | 0.59 | 0.97 | 0.44 | 0.54 | 0.53 | 1.06 | 1.12 | 0.13 | 0.41
19 | CNC(=O)c1ccc(Nc2ncc(C(F)(F)F)c(NCc3nccnc3N(C)S(C)(=O)=O)n2)cc1 | 1.64 | 3.47 | 1.96 | -0.3 | 7.22 | 2.6 | 5.05 | 3.16 | 0.96 | 6.78
